# Results published in PubChem BioAssay (NCATS).
# Records with an inconclusive call do not appear. A call without a number means that no potency is given here. Active and inactive are the calls of the source. Unless noted, the call rests on the fitted dose curve; in most records, active means well fitted curve in either direction with a large enough effect (not every such curve was filed as active); inconclusive means small, poorly fitted or top-dose-only effect, or another doubt; inactive means flat fitted curve, though single readings scatter.
# Key:
# [1] = AP1 Signaling Pathway (AID 357);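 further: ME-180 reporter cells stimulated with EGF at its EC50 level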
# Outline: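 Modulation of EGF-driven AP-1 transcription was assessed with a beta-lactamase reporter in ME-180 cells. Compound and EC50 EGF were co-incubated 5 hours at 37 °C before 2.5-hour CCF4 loading at room temperature and dual-emission reading.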
# [2] = target: Cytochrome P450 1A2 (Homo sapiens) (UniProt P05177); assay: p450-cyp1a2 (AID 410; calls by dose curve; further: potency means the concentration at half of the fitted maximal effect)
# Outline: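 Human CYP1A2 (20nM) demethylated Luciferin-ME at its Km (100uM) in 100mM KPO4. After 10 min compound preincubation, NADPH regeneration ran the reaction 60 min at room temperature. Luciferin was read by luminescence, normalized to 57 uM furafylline.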
# [3] = Stat Signaling Pathway (AID 446);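 further: ME-180 cervical cancer cells given 40 pM IL-6 alongside compound; SIE-controlled beta-lactamase reporter measured as 460/530 nm FRET emission ratio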
# Outline: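 IL-6/STAT signaling read in ME-180 cells via an SIE beta-lactamase reporter. Stimulus was 40 pM IL-6 (its AC50) for 5 hrs, so both activation and inhibition register.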
# [4] = target: Glucocorticoid receptor (Homo sapiens) (UniProt P04150); assay: GR-GFP Redistribution (AID 450;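 active means compounds whose dose series gives a full or clear partial fitted curve of increased nuclear translocation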; further: potency means the concentration at half of the fitted maximal effect); conditions: U2OS GR-GFP nuclear translocation, laser cytometry, 2 h
# [5] = target: Glucocorticoid receptor (Homo sapiens) (UniProt P04150); assay: GR-EFC Redistribution (AID 451; calls by dose curve; further: potency means the concentration at half of the fitted maximal effect); conditions: CHO-K1 GR-EFC translocation, beta-gal luminescence, 2 h
# Outline: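 CHO-K1 cells expressing nuclear EA and GR-ED fragments of b-gal; compounds titrated up to 46 uM final, 2 h at 37 C. GR nuclear translocation read as complemented b-gal luminescence after 1 h RT detection.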
# [6] = target: Mitogen-activated protein kinase 10 (Mus musculus) (UniProt Q61831); assay: JNK3 AlphaScreen Assay (AID 530);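 further: kinase came from lysate of stimulated human HepG2 cells; signal reports phosphorylation of biotinylated GST-cJun 1-79 at Ser73 with 10 µM ATP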
# Outline: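 qHTS format: compounds tested as titrations against IL-1beta/TNF-alpha-activated HepG2 lysate JNK3 with biotin-GST-cJun substrate and 10 uM ATP at room temperature. Loss of anti-phospho-cJun AlphaScreen signal indicates inhibition.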
# [7] = target: 3',5'-cyclic-AMP phosphodiesterase 4B (Homo sapiens) (UniProt Q07343); assay: qHTS Assay for Inhibitors of PDE-IV (AID 607; active means well fitted activation curve with a large enough effect in the main read-out, with a control signal flat, not every such curve was filed as active)
# Outline: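 Live HEK293 cells with a modified cyclic nucleotide-gated (CNG) channel report intracellular cAMP via membrane-potential dye fluorescence (ex 535/em 590 nm). Endogenous PDE-IV was targeted. Compounds were tested at up to 22.9 uM final; RO 20-1724 100 uM served as control.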
# [8] = qHTS Assay for Lipid Storage Modulators (AID 1519; calls by dose curve); conditions: Drosophila S3 cells, BODIPY lipid droplet/cell ratio, laser cytometry, cells loaded with oleic acid; for activity change, negative = inhibition: at 25.7 µM (top of the series)
# Outline: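 Cells seeded at 5,000 per well were treated with compounds over a concentration series and loaded with oleic acid (400 uM, as added). Lipid droplet fluorescence (488 nm excitation, 500-530 nm channel) was read by laser-scanning cytometry and normalized to 20 uM Triacsin C.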
# [9] = target: Ubiquitin carboxyl-terminal hydrolase 1 (Homo sapiens) (UniProt O94782); assay: Inhibitors of USP1/UAF1: Pilot qHTS (AID 504865; active means well fitted inhibition curve with a large enough effect;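 further: rhodamine fluorescence freed from ubiquitin-rhodamine substrate followed over time; top concentration of the series differs between compounds; nearly all actives have a fitted effect of over 35% in size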)
# Outline: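 Enzyme-free wells gave the negative control, while test wells held 1nM USP1/UAF1 preincubated with compound for 15 min at room temperature. Ub-Rho at 150nM final started the reaction, and fluorescence at 480/540 nm was recorded kinetically.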
# [10] = target: Luciferin 4-monooxygenase (Photinus pyralis) (UniProt P08659); assay: Biochemical firefly luciferase enzyme assay for NPC (AID 624030; active means well fitted inhibition curve with a large enough effect;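 further: purified P. pyralis luciferase at 10 nM with luciferin and ATP substrate; nearly all actives have a fitted effect of over 70% in size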)
# Outline: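 Purified P. pyralis luciferase at 10 nM in 50 mM Tris Acetate (final), luminescence read within 5 minutes of enzyme addition to compounds. Activity normalised to PTC124 versus DMSO; concentration-response curves classed by r2, magnitude and activity.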
# [11] = qHTS profiling for inhibitors of Plasmodium falciparum proliferation (AID 504749; active means well fitted inhibition curve with a large enough effect; further: nearly all actives have a fitted effect of over 60% in size; further: potency means the concentration at half of the fitted maximal effect); conditions: P. falciparum in erythrocytes, SYBR Green DNA, 72 h, at 12.8 µM (top of the series)
# Outline: (§1)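 Readout was DNA-dye fluorescence from lysed cultures, ex 485/em 535 nm. Parasitized red cells had grown 72 h with compound; data scaled between 0.29 uM artemisinin and DMSO wells and corrected using vehicle-only plates.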
# C2A = assay: as above; conditions: P. falciparum in erythrocytes, SYBR Green DNA, 72 h; series mostly up to 12.8 µM
# Outline: as §1
# CP217 = assay: as above; conditions: P. falciparum in erythrocytes, SYBR Green DNA, 72 h; series mostly up to 12.8 µM
# Outline: as §1
# CP238 = assay: as above; conditions: P. falciparum in erythrocytes, SYBR Green DNA, 72 h; series mostly up to 12.8 µM
# Outline: as §1
# CP250 = assay: as above; conditions: P. falciparum in erythrocytes, SYBR Green DNA, 72 h; series mostly up to 12.8 µM
# Outline: as §1
# CP256 = assay: as above; conditions: P. falciparum in erythrocytes, SYBR Green DNA, 72 h; series mostly up to 12.8 µM
# Outline: as §1
# FAB9 = assay: as above; conditions: P. falciparum in erythrocytes, SYBR Green DNA, 72 h; series mostly up to 12.8 µM
# Outline: as §1
# JCK = assay: as above; conditions: P. falciparum in erythrocytes, SYBR Green DNA, 72 h; series mostly up to 12.8 µM
# Outline: as §1
# SC27B = assay: as above; conditions: P. falciparum in erythrocytes, SYBR Green DNA, 72 h; series mostly up to 12.8 µM
# Outline: as §1
# [12] = NFAT Signaling Pathway (AID 444); conditions: Jurkat NFAT-bla M1, carbachol, beta-lactamase ratio, 5 h; at 17.2 µM (top of the series) unless noted;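 further: carbachol stimulus at about its EC50 of 1 µM final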
# Outline: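 Jurkat cells with NFAT-driven β-lactamase reporter and co-expressed M1 receptor, stimulated with carbachol (final 1 uM, ~EC50), compound titration, 5 h at 37 °C. CCF4 loaded 1 h at RT; 460/530 nm ratio gave %activity and AC50.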
# [13] = measured here: cell count channel max response
# [14] = measured here: lipid channel max response
# Luciferin 4-monooxygenase (Photinus pyralis), sequence (P08659 whole entry, looked up): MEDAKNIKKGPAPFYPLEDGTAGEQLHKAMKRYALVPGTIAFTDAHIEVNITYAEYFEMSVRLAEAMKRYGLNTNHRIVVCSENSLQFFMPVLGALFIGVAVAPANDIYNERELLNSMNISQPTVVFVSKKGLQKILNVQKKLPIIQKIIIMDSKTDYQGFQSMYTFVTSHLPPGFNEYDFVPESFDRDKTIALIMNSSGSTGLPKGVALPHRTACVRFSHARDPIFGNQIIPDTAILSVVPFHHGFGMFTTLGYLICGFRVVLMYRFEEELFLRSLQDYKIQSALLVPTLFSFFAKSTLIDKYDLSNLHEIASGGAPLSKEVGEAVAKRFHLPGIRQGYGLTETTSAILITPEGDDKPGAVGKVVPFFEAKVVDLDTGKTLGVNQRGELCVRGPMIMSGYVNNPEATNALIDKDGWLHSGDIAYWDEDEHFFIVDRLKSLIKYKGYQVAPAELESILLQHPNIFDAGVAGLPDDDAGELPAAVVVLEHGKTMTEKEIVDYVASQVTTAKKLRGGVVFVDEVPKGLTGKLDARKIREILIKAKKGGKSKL
# 3',5'-cyclic-AMP phosphodiesterase 4B (Homo sapiens), sequence (Q07343 whole entry, looked up): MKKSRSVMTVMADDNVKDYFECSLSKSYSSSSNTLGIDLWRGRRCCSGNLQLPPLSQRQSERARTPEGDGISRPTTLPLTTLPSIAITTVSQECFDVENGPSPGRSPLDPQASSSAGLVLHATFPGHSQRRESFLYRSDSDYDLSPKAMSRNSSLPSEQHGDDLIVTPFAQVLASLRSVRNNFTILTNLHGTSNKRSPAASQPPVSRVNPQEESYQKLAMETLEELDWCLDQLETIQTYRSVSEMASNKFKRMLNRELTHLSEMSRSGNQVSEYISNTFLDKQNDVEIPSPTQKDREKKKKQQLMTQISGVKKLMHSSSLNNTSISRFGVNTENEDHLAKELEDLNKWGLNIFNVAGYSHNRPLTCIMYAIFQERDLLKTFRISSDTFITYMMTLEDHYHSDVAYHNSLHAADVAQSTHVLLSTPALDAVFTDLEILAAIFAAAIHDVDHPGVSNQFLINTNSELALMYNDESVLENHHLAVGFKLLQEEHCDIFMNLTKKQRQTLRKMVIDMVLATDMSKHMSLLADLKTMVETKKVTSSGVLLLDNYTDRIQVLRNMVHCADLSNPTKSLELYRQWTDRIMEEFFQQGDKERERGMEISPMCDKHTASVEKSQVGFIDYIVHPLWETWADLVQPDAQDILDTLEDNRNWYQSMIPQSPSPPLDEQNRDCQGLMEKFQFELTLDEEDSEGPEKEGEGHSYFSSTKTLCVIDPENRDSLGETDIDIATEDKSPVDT
# Ubiquitin carboxyl-terminal hydrolase 1 (Homo sapiens), sequence (O94782 whole entry, looked up): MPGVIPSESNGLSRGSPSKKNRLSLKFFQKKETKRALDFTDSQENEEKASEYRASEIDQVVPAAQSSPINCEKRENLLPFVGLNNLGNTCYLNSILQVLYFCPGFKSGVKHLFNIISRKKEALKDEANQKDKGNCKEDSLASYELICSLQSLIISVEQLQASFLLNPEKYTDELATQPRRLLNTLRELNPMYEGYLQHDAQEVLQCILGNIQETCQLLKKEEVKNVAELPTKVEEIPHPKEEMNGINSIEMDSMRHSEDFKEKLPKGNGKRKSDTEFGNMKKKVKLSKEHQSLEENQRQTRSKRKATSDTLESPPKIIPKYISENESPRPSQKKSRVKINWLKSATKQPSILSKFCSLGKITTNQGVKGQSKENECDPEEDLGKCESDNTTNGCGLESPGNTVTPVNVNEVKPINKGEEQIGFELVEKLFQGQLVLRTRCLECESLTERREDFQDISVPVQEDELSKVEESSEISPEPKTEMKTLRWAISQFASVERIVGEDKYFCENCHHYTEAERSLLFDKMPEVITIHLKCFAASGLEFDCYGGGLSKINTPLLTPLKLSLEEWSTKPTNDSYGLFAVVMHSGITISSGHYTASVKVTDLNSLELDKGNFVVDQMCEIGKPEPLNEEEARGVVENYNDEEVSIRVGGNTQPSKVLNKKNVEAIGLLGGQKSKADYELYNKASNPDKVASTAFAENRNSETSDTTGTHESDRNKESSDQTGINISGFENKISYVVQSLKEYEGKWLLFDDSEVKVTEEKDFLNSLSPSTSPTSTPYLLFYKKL
# Cytochrome P450 1A2 (Homo sapiens), sequence (P05177 whole entry, looked up): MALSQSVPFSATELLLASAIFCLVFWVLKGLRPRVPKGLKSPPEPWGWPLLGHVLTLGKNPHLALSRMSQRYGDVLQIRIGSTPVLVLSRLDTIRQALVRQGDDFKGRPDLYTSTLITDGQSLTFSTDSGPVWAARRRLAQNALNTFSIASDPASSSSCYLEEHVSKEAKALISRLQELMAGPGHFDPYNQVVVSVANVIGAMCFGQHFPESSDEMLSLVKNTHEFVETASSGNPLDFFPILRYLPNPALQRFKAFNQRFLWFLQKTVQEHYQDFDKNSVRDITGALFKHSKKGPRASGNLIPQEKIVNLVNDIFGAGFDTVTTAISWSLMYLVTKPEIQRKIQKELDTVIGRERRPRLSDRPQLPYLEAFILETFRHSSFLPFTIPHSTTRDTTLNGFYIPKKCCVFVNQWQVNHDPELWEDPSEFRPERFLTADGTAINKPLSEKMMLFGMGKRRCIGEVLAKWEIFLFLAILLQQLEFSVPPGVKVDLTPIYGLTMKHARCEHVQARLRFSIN
# Glucocorticoid receptor (Homo sapiens), sequence (P04150 whole entry, looked up, the tested form may be a part): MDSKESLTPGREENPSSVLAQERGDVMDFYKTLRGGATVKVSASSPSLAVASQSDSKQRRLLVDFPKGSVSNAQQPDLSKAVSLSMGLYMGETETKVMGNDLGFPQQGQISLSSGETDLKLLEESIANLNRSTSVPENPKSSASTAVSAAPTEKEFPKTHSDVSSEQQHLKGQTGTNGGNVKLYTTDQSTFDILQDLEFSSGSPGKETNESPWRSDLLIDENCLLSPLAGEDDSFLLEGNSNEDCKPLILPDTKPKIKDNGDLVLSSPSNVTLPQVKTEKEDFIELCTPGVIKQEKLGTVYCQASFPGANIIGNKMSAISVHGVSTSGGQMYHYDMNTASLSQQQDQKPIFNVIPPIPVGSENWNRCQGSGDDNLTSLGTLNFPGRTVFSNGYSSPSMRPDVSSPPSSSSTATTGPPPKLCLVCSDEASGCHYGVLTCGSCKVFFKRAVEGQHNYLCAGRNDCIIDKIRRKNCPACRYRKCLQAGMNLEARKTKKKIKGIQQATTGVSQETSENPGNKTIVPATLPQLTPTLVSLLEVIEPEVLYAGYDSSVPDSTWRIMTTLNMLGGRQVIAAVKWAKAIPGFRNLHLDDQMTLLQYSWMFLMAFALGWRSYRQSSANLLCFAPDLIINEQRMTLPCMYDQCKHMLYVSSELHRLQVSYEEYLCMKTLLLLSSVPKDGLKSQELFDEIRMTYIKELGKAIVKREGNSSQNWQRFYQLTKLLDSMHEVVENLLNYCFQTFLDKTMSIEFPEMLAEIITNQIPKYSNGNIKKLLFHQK
compound,measurement,setting,value
C[C@@H]1[C@H]2CC[C@@H]3[C@@H]4CC=C5C[C@@H](N(C)C)CC[C@]5(C)[C@@H]4CC[C@@]32CN1C,outcome,[1],inactive
same,Potency,[2],inactive
same,outcome,[3],inactive
same,Potency,[4],> 20.6 µM (inactive)
same,Potency,[5],> 20.6 µM (inactive)
same,Potency,[6],inactive
same,outcome,[7],inactive
same,"activity change, negative = inhibition",[8],-1.08% (inactive)
same,max response,[8]; [13],-4.62%
same,max response,[8]; [14],-8.59%
C[C@H]1[C@@H](O)[C@@H](C)\C=C/C=C\C=C/C=C\C=C/C=C\C=C/[C@@H](O[C@H]2O[C@@H](C)[C@@H](O)[C@@H](N)[C@@H]2O)C[C@@H]2O[C@](O)(C[C@@H](O)C[C@@H](O)[C@@H](O)CC[C@@H](O)C[C@@H](O)CC(=O)O[C@H]1C)C[C@@H](O)[C@H]2C(=O)O (stereo in doubt),outcome,[1],inactive
same,Potency,[2],inactive
same,outcome,[3],inactive
same,Potency,[4],> 20.6 µM (inactive)
same,Potency,[5],> 20.6 µM (inactive)
same,Potency,[6],inactive
same,outcome,[7],inactive
same,"activity change, negative = inhibition",[8],3.52% (inactive)
same,max response,[8]; [13],0.724%
same,max response,[8]; [14],3.85%
same,Potency,[9],inactive
CC(=O)O[C@]1(C(C)=O)CC[C@@H]2[C@@H]3C=C(C)C4=CC(=O)CC[C@@]4(C)[C@H]3CC[C@]21C,outcome,[1],inactive
same,Potency,[2],inactive
same,outcome,[3],inactive
same,Potency,[4],0.00312 µM (active)
same,Potency,[5],0.0557 µM (active)
same,Potency,[6],inactive
same,outcome,[7],inactive
same,"activity change, negative = inhibition",[8],-3.56% (inactive)
same,max response,[8]; [13],-20.2%
same,max response,[8]; [14],-22%
same,Potency,[10],inactive
same,"activity, negative = inhibition",[11]; parasite line A,-0.563% (inactive)
same,"activity, negative = inhibition",[11]; parasite line B,2.77% (inactive)
same,Potency,C2A,inactive
same,Potency,CP217,inactive
same,Potency,CP238,inactive
same,Potency,CP250,inactive
same,Potency,CP256,inactive
same,Potency,FAB9,inactive
same,Potency,JCK,inactive
same,Potency,SC27B,inactive
CC[C@@H]1OC(=O)[C@H](C)[C@H](O[C@@H]2C[C@](C)(OC)[C@H](O)[C@H](C)O2)[C@H](C)[C@H](O[C@@H]2O[C@@H](C)C[C@@H](N(C)C)[C@@H]2O)[C@](C)(O)C[C@H](C)C(=O)[C@H](C)[C@H](O)[C@]1(C)O,outcome,[1],inactive
same,Potency,[2],inactive
same,"activity change, negative = inhibition",[12],0.792% (inactive)
same,outcome,[3],inactive
same,Potency,[6],inactive
same,outcome,[7],inactive
same,"activity change, negative = inhibition",[8],-1.3% (inactive)
same,max response,[8]; [13],9.04%
same,max response,[8]; [14],8.95%
C#C[C@@]1(O)CC[C@@H]2[C@@H]3CCC4=CC(=O)CC[C@@H]4[C@H]3CC[C@]21C,outcome,[1],inactive
same,Potency,[2],inactive
same,"activity change, negative = inhibition",[12],-7.42% (inactive)
same,outcome,[3],inactive
same,outcome,[7],inactive
same,"activity change, negative = inhibition",[8],-2.83% (inactive)
same,max response,[8]; [13],-8.09%
same,max response,[8]; [14],-9.96%
OCCN1CCN(CCC=C2c3ccccc3Sc3ccc(Cl)cc32)CC1,outcome,[1],inactive
same,Potency,[2],15.8 µM (active)
same,outcome,[3],inactive
same,Potency,[4],> 20.6 µM (inactive)
same,Potency,[5],> 20.6 µM (inactive)
same,Potency,[6],inactive
same,outcome,[7],inactive
same,"activity change, negative = inhibition",[8],-7.08% (inactive)
same,max response,[8]; [13],-13.2%
same,max response,[8]; [14],-20.1%
same,Potency,[9],inactive
same,Potency,[10],inactive
same,Potency,C2A,inactive
same,Potency,CP238,inactive
same,Potency,CP256,3.55 µM (active)
same,Potency,FAB9,inactive
same,Potency,JCK,inactive
same,Potency,SC27B,inactive
c1ccc2c3c([nH]c2c1)[C@@H]1[C@H]2CC[C@H]([C@H]4CCCN[C@H]42)N1CC3,outcome,[1],inactive
same,Potency,[2],15.8 µM (active)
same,outcome,[3],inactive
same,Potency,[4],> 20.6 µM (inactive)
same,Potency,[5],> 20.6 µM (inactive)
same,Potency,[6],inactive
same,outcome,[7],inactive
same,"activity change, negative = inhibition",[8],-1.37% (inactive)
same,max response,[8]; [13],0.348%
same,max response,[8]; [14],-3.2%
NCC[C@H](O)C(=O)N[C@H]1C[C@@H](N)[C@@H](O[C@H]2O[C@@H](CN)[C@@H](O)[C@@H](O)[C@@H]2O)[C@@H](O)[C@@H]1O[C@H]1O[C@@H](CO)[C@@H](O)[C@@H](N)[C@@H]1O,outcome,[1],inactive
same,Potency,[2],inactive
same,outcome,[3],inactive
same,Potency,[4],> 20.6 µM (inactive)
same,Potency,[5],> 20.6 µM (inactive)
same,Potency,[6],inactive
same,outcome,[7],inactive
same,"activity change, negative = inhibition",[8],-0.738% (inactive)
same,max response,[8]; [13],11.5%
same,max response,[8]; [14],11.3%
Cc1c(C)c2c(c(C)c1O)CC[C@@](C)(C(=O)O)O2,outcome,[1],inactive
same,Potency,[2],20 µM (active)
same,outcome,[3],inactive
same,Potency,[4],> 20.6 µM (inactive)
same,Potency,[5],> 20.6 µM (inactive)
same,Potency,[6],inactive
same,outcome,[7],inactive
same,"activity change, negative = inhibition",[8],0.436% (inactive)
same,max response,[8]; [13],-15.9%
same,max response,[8]; [14],-17.6%
same,Potency,[9],inactive
CCC(=O)O[C@@]1(C(=O)SCF)[C@@H](C)C[C@H]2[C@@H]3C[C@@H](F)C4=CC(=O)C=C[C@@]4(C)[C@]3(F)[C@@H](O)C[C@]21C,outcome,[1],inactive
same,Potency,[2],inactive
same,outcome,[3],inactive
same,Potency,[6],inactive
same,outcome,[7],inactive
same,"activity change, negative = inhibition",[8],1.23% (inactive)
same,max response,[8]; [13],-7.35%
same,max response,[8]; [14],-5.95%
same,Potency,[10],inactive
same,Potency,C2A,inactive
same,Potency,CP250,inactive
same,Potency,CP256,inactive
same,Potency,JCK,inactive
same,Potency,SC27B,inactive
C=CCSC[C@@H]1Nc2cc(Cl)c(S(N)(=O)=O)cc2S(=O)(=O)N1,outcome,[1],inactive
same,Potency,[2],inactive
same,outcome,[3],inactive
same,Potency,[4],> 20.6 µM (inactive)
same,Potency,[5],> 20.6 µM (inactive)
same,outcome,[7],inactive
same,"activity change, negative = inhibition",[8],-0.966% (inactive)
same,max response,[8]; [13],-24.3%
same,max response,[8]; [14],-22.1%
same,Potency,[9],inactive
